# Assay results reported in PubChem BioAssay (NCATS).
# “And” between values parts separate entries of the source, which are not always exact repeats. Identical values can stand only once. Results filed as inconclusive are left out. For some assays here: Entries with a potency or affinity are not part of this list. The source made the active and inactive calls. Where a SMILES comes first, the peptide text is derived from it. Bridges are numbered along the chain shown (N, C = ends). [ ]: non-standard residue; d: D form. The star is where a group is joined. Dab(CH2SO3H) = N[C@@H](CCNCS(=O)(=O)O)C(=O)O; X1 = CC[C@@H](C)CCCCC(=O)*; Dab = NCC[C@H](N)C(=O)O
# Key:
# [1] = Ebola virus entry assay, blue channel fluorescence
# [2] = Ebola virus entry assay, green fluorescence channel
# [3] = Ebola virus entry assay, ratio channel readout
# [4] = Ebola virus entry assay, blue channel fluorescence; remark: listed apart in the source
# [5] = Ebola virus entry assay, ratio channel
# [6] = Ebola virus entry assay, green channel fluorescence
# [7] = Ebola virus entry assay, blue channel fluorescence; remark: listed apart in the source
# [8] = biological target: T1, Hexokinase-4 (Homo sapiens) + Glucokinase regulatory protein (Homo sapiens) (UniProt P35557+Q14397); assay: qHTS assay for inhibitors of recombinant human GCK-GKRP interaction: Diaphorase-coupled assay (AID 743205; active = well fitted curve in the direction sought with a large enough effect); settings: G6PDH/diaphorase resorufin fluorescence; series mostly up to 57.5 µM
# T1 sequence (P35557 whole entry, looked up): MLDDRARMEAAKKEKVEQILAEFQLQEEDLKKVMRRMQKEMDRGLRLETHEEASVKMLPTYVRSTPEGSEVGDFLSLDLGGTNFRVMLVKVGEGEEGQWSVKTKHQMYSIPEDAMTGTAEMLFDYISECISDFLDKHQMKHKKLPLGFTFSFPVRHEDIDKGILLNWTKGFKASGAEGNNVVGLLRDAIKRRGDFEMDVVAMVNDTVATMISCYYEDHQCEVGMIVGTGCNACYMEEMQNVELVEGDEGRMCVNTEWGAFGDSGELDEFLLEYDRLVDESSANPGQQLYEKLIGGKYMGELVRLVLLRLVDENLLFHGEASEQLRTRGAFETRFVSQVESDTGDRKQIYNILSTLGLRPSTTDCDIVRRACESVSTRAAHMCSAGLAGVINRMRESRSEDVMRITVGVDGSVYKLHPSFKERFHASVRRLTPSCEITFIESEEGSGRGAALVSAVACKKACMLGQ
# T1 sequence (Q14397 whole entry, looked up): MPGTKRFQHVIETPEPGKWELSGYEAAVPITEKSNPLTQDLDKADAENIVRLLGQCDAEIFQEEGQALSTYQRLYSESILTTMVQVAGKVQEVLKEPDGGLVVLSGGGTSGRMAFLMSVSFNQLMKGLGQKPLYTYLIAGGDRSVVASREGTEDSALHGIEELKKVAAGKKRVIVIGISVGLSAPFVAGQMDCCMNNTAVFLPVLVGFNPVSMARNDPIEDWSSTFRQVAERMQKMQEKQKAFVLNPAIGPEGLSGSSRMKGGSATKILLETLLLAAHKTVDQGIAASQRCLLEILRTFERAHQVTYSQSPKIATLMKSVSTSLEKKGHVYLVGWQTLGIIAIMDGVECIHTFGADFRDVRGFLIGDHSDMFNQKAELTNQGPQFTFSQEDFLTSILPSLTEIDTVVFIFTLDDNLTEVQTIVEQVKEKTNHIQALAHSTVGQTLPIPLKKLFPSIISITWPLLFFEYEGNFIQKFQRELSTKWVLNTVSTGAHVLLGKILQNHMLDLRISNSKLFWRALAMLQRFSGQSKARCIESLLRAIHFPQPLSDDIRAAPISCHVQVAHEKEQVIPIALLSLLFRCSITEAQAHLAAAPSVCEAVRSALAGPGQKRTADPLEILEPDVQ
# Procedure, shortened: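 Compounds pre-incubated 20 min with substrate, then 10 nM GST-GCK with 10 nM FLAG-GKRP added. GCK activity coupled via G6PDH and diaphorase to resorufin (5 mM glucose, 0.4 mM ATP, 0.15 mM NADP+, pH 7.6), read kinetically over 30 minutes at Ex 525/Em 590 nm.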
# [9] = biological target: T1, Hexokinase-4 (Homo sapiens) + Glucokinase regulatory protein (Homo sapiens); assay: qHTS assay for inhibitors of recombinant human GCK-GKRP interaction: ADP-Glo assay (AID 743206; active = well fitted curve in the direction sought with a large enough effect;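 note: plate controls were DMSO plus enzyme for no effect and no enzyme for full effect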); settings: ADP-Glo luminescence, 60 min, 0% = vehicle-only wells with enzyme present; series mostly up to 76.9 µM
# Procedure, shortened: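 GST-GCK and FLAG-GKRP (15 nM each in the dispensed mix, with 2 uM S6P) react with 0.4 mM ATP and 5 mM glucose (final) in Hepes pH 7.6 for 60 min at room temperature. ADP is measured by ADP-Glo luminescence.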
# [10] = biological target: T1, Hexokinase-4 (Homo sapiens) + Glucokinase regulatory protein (Homo sapiens); assay: qHTS assay for inhibitors of recombinant human GCK-GKRP interaction: HTRF assay (AID 743207; active = well fitted curve in the direction sought with a large enough effect;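 note: 0% = DMSO with GCK present and -100% = DMSO wells lacking GCK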); settings: recombinant GCK-GKRP HTRF binding, 60 min; series mostly up to 57.5 µM
# Procedure, shortened: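 HTRF binding of 5 nM GST-GCK and 5 nM FLAG-GKRP with 2 uM S6P in pH 7.1 Hepes buffer (MgCl2, KCl, DTT, Tween 20, BSA). Anti-FLAG XL665 and anti-GST donor added, 60 min at room temperature; 665/615 nm read, normalized to with- and without-GCK controls.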
# [11] = qHTS Assay for Identifying Gametocytocidal Compounds (AID 743244; active = well fitted curve in the direction sought with a large enough effect;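 note: % is set by controls: 0 for no effect and ±100 for the full control effect; actives lower the fluorescent signal which means gametocytes are killed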); settings: P. falciparum 3D7 stage III-V gametocytes, alamarBlue, 72 h; max response: stronger effect = lower value
# Procedure, shortened: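 Stage III–V gametocytes of P. falciparum 3D7 were seeded at 20,000 cells/well onto pre-dispensed compounds. After 72 h, 37 °C, 5% CO2, alamarBlue was added for another 24 h.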
# [12] = qHTS profiling of the MIPE4 collection as inhibitors of Plasmodium falciparum (3D7) proliferation (AID 743344; call rule not given here;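 note: scaled between DMSO vehicle wells and 0.29 µM artemisinin as full inhibition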); settings: P. falciparum 3D7 in erythrocytes, SYBR Green DNA fluorescence, 72 h; at 28.5 µM (top of the series) unless noted
# Procedure, shortened: (§1)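 Erythrocytes infected with P. falciparum (0.3% parasitemia, 2.5% hematocrit) incubated with compounds 72 h at 37 C, 5% CO2. Lysis with saponin/Triton buffer containing SYBR Green I, overnight at room temperature in the dark; DNA fluorescence (485/535 nm) normalised to 0.29 uM artemisinin and DMSO.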
# [13] = qHTS profiling of the MIPE4 collection as inhibitors of Plasmodium falciparum (DD2) proliferation (AID 743345; call rule not given here); settings: P. falciparum Dd2 in erythrocytes, SYBR Green DNA, 72 h; at 28.5 µM (top of the series) unless noted
# Procedure, shortened: as §1
# [14] = qHTS profiling of the MIPE4 collection as inhibitors of Plasmodium falciparum (DD2) proliferation (Rep 2) (AID 743346; call rule not given here); settings: P. falciparum Dd2 in erythrocytes, SYBR Green DNA, 72 h; at 28.5 µM (top of the series) unless noted
# Procedure, shortened: as §1
# [15] = qHTS profiling of the MIPE4 collection as inhibitors of Plasmodium falciparum (HB3) proliferation (AID 743347; call rule not given here;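 note: plate controls were DMSO vehicle wells for no effect and artemisinin wells for full effect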); settings: P. falciparum HB3 in erythrocytes, SYBR Green DNA, 72 h; at 28.5 µM (top of the series) unless noted
# Procedure, shortened: as §1
smiles,measurement,setting,value
CNCCC=C1c2ccccc2CCc2ccccc21,AC50,[1],8.91 µM (active)
same,outcome,[2],inactive
same,AC50,[3],7.95 µM (active)
CC[C@@H](C)CCCCC(=O)N[C@@H](CCNCS(=O)(=O)O)C(=O)N[C@H](C(=O)N[C@@H](CCNCS(=O)(=O)O)C(=O)N[C@H]1CCNC(=O)[C@H]([C@@H](C)O)NC(=O)[C@H](CCNCS(=O)(=O)O)NC(=O)[C@H](CCNCS(=O)(=O)O)NC(=O)[C@H](CC(C)C)NC(=O)[C@@H](CC(C)C)NC(=O)[C@H](CCNCS(=O)(=O)O)NC1=O)[C@@H](C)O (X1-[Dab(CH2SO3H)]T[Dab(CH2SO3H)][Dab][Dab(CH2SO3H)][dL]L[Dab(CH2SO3H)][Dab(CH2SO3H)]T; lactam 4-C),outcome,[1],inactive
same,outcome,[2],inactive
same,outcome,[3],inactive
CCc1cc(C(N)=S)ccn1,outcome,[1],inactive
same,outcome,[2],inactive
same,outcome,[3],inactive
same,outcome,[4],inactive
same,outcome,[5],inactive
same,outcome,[6],inactive
same,outcome,[7],inactive
CC(C)(C)NC[C@H](O)COc1ccccc1C1CCCC1,AC50,[1],4.47 µM (active)
same,outcome,[2],inactive
same,AC50,[3],3.55 µM (active)
O=C(OC1C[C@@H]2CC3C[C@H](C1)N2CC3=O)c1c[nH]c2ccccc12 (some centres undefined),outcome,[1],inactive
same,outcome,[2],inactive
same,outcome,[3],inactive
CO[C@@H]1[C@@H](O[C@@H]2O[C@H](C)[C@@H](O[C@H]3C[C@@](C)(O)[C@@H](O)[C@H](C)O3)[C@H](N(C)C)[C@H]2O)[C@@H](CC=O)C[C@@H](C)[C@@H](O[C@@H]2CC[C@H](N(C)C)[C@@H](C)O2)/C=C/C=C/C[C@@H](C)OC(=O)C[C@H]1O,outcome,[1],inactive
same,outcome,[2],inactive
same,outcome,[3],inactive
CNCCCC12CCC(c3ccccc31)c1ccccc12,AC50,[1],3.16 µM (active)
same,outcome,[2],inactive
same,AC50,[3],3.17 µM (active)
same,AC50,[4],3.55 µM (active)
same,AC50,[5],3.16 µM (active)
N#Cc1ccc2c(c1)N(CCCN1CCC(O)CC1)c1ccccc1S2,outcome,[1],inactive
same,outcome,[2],inactive
same,AC50,[3],22.4 µM (active)
NC(N)=NC(=O)Cc1c(Cl)cccc1Cl,outcome,[1],inactive
same,outcome,[2],inactive
same,outcome,[3],inactive
same,outcome,[4],inactive
same,outcome,[5],inactive
same,outcome,[6],inactive
same,outcome,[7],inactive
CC(=O)O[C@H]1C(=O)[C@@]2(C)[C@H]([C@H](OC(=O)c3ccccc3)[C@]3(O)C[C@H](OC(=O)[C@H](O)[C@@H](NC(=O)c4ccccc4)c4ccccc4)C(C)=C1C3(C)C)[C@]1(OC(C)=O)CO[C@@H]1C[C@@H]2O,outcome,[1],inactive
same,outcome,[2],inactive
same,outcome,[3],inactive
Nc1ncn([C@H]2C[C@H](O)[C@@H](CO)O2)c(=O)n1,outcome,[1],inactive
same,outcome,[2],inactive
same,outcome,[3],inactive
same,outcome,[4],inactive
same,outcome,[5],inactive
same,outcome,[6],inactive
same,outcome,[7],inactive
NCC[C@H](O)C(=O)N[C@@H]1C[C@H](N)[C@@H](O[C@H]2O[C@H](CN)[C@@H](O)[C@H](O)[C@@H]2O)[C@H](O)[C@@H]1O[C@H]1O[C@H](CO)[C@@H](O)[C@H](N)[C@@H]1O,outcome,[1],inactive
same,outcome,[2],inactive
same,outcome,[3],inactive
same,outcome,[4],inactive
same,outcome,[5],inactive
same,outcome,[6],inactive
same,outcome,[7],inactive
C=CCN1C[C@H](C(=O)N(CCCN(C)C)C(=O)NCC)C[C@@H]2c3cccc4[nH]cc(c34)C[C@H]21,outcome,[1],inactive
same,outcome,[2],inactive
same,outcome,[3],inactive
same,outcome,[4],inactive
same,outcome,[5],inactive
same,outcome,[6],inactive
Nc1nc2ccc(OC(F)(F)F)cc2s1,outcome,[1],inactive
same,outcome,[2],inactive
same,outcome,[3],inactive
same,outcome,[6],inactive
same,outcome,[7],inactive
NC(=O)c1cnccn1,outcome,[1],inactive
same,outcome,[2],inactive
same,outcome,[3],inactive
same,outcome,[4],inactive
same,outcome,[6],inactive
same,outcome,[7],inactive
CC1COc2c(N3CCN(C)CC3)c(F)cc3c(=O)c(C(=O)O)cn1c23 (centres undefined),outcome,[1],inactive
same,outcome,[2],inactive
same,outcome,[3],inactive
same,outcome,[4],inactive
same,outcome,[6],inactive
same,outcome,[7],inactive
CC(NC(C)(C)C)C(=O)c1cccc(Cl)c1 (centres undefined),outcome,[8],inactive
same,outcome,[9],inactive
same,outcome,[10],inactive
same,max response,[11],-0.241% (inactive) and 10.5% (inactive)
same,"parasite growth, % of DMSO control",[12],26.6%
same,"parasite growth remaining, % of DMSO control (lower = more inhibition)",[13],55.9%
same,"parasite growth, % of control (lower = inhibition)",[14],31%
same,"growth, % of control",[15],7.91%
same,outcome,[1],inactive
same,outcome,[2],inactive
same,outcome,[3],inactive
same,outcome,[4],inactive
same,outcome,[6],inactive
same,outcome,[7],inactive
OCCOCCN1CCN(C2=Nc3ccccc3Sc3ccccc32)CC1,outcome,[1],inactive
same,outcome,[2],inactive
same,outcome,[3],inactive
same,outcome,[4],inactive
same,outcome,[7],inactive
Cc1nnc(SCC2=C(C(=O)O)N3C(=O)[C@@H](NC(=O)Cn4cnnn4)[C@H]3SC2)s1,outcome,[1],inactive
same,outcome,[2],inactive
same,outcome,[3],inactive
same,outcome,[4],inactive
same,outcome,[6],inactive
same,outcome,[7],inactive
Clc1ccc2nsnc2c1NC1=NCCN1,outcome,[1],inactive
same,outcome,[2],inactive
same,outcome,[3],inactive
same,outcome,[4],inactive
same,outcome,[6],inactive
same,outcome,[7],inactive
CNNCc1ccc(C(=O)NC(C)C)cc1,outcome,[1],inactive
same,outcome,[2],inactive
same,outcome,[3],inactive
same,outcome,[6],inactive
same,outcome,[7],inactive
C[N+]1(C)CCCC(OC(=O)C(O)(c2ccccc2)c2ccccc2)C1 (centres undefined),outcome,[1],inactive
same,outcome,[2],inactive
same,outcome,[3],inactive
same,outcome,[5],inactive
same,outcome,[6],inactive
same,outcome,[7],inactive
